Assay results from ChEMBL document CHEMBL3988442, “University of Dundee, Small-Polar-MMV Screening Library” (2021).

The compounds below were run against AMP-activated protein kinase, AMPK (Homo sapiens) (UniProt P54646+O43741+P54619+Q9UGJ0+Q9Y478+Q13131+Q9UGI9) (assay: AMP-dependent Kinase enzyme assay. An in vitro enzyme assay that detects ADP turnover that is directly proportional to AMPK activity. This uses naive AMPK that is activated during the assay with MK-8722). Conditions: 30 µM.
Format: functional
Set-up: scale not given: direction of the effect not stated beside the values

Going from `c1csc(CN2CCCN(c3ccc(Cn4ccnc4)cn3)CC2)c1` to `O=C(CCN1CCOCC1)Nc1cccc(CNCc2cccs2)c1`, the Percent Effect falls from -2.96% to -8.77%.

Compared with `OC(CNCCc1nnc2ccccn12)c1ccc(F)c(F)c1` (stereo not given), `Cc1ccc2[nH]c(CN(C)Cc3ccccc3C(=O)O)nc2c1` is lower in Percent Effect: 14.5% for the first, 4.71% for the second.

Compared with `CS(=O)(=O)c1ccc(CNC(=O)NCc2cc[nH]n2)cc1`, `CCC(CNC(=O)c1cccc(S(=O)(=O)NC)c1)N1CCCC1` (stereo not given) is higher in Percent Effect: -5.06% for the first, 0.599% for the second.

Going from `C[C@@H]1CN(c2ccc(Cl)cn2)C[C@@]1(O)C1CC1` to `CC(=O)c1cnc(NCCN2CCCC(c3ccccc3)C2)nc1C` (stereo not given), the Percent Effect falls from 5.94% to -7.52%.

Compared with `COc1ccc(C2(C(=O)N3CC(c4cccnc4)C3)CC2(C)C)cc1` (stereo not given), `CCCn1ncc(C(=O)N2CCCC(OCc3ccccn3)C2)c1C` (stereo not given) is higher in Percent Effect: -5.88% for the first, -1.18% for the second.

First: Cc1nnc(CN(Cc2cccc3c2OCO3)CC2CCCO2)n1C (stereo not given)
Second: COc1ccc2c(c1)OCC(CNC1CCc3ncnn3C1)=C2 (stereo not given)
The Percent Effect of the first is lower: -6.12% for the first, 7.82% for the second.

Compared with `O=C(CNC1(CCO)CCOCC1)Nc1ccc(F)cc1F`, `O=C(C1COCCO1)N1CCN(CC(F)(F)F)c2ccccc21` (stereo not given) is higher in Percent Effect: -0.128% for the first, 12.8% for the second.

Compared with `Cc1nn(C(C)C)c(C)c1CN1CCN(C2CCCCC2)C(=O)C1`, `CN(Cc1ccoc1)C(=O)C1CCN(C(=O)C2CCCC2)CC1` is lower in Percent Effect: 8.49% for the first, -3.16% for the second.

First: COCCOCC(=O)Nc1nc2c(OC)cc(F)cc2s1
Second: CCN(CC(=O)NC(C)C)C(=O)c1csc(Cc2ccccc2)n1
The Percent Effect of the first is higher: 3.08% for the first, -2.97% for the second.

First: CN1CCCC1c1ccnc2nccn12 (stereo not given)
Second: Cc1nc(-c2ccnn2C)cc(C2CCCN(S(C)(=O)=O)C2)n1 (stereo not given)
The Percent Effect of the first is lower: 6.44% for the first, 13.9% for the second.
